In PubChem BioAssay (NCI) one finds growth data, which are given here for twelve compounds.

The panel holds about 83,000 compounds, 20% with a hit somewhere; the sample as a whole holds those more often.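 A percent growth of 40 corresponds to 60% growth inhibition; 0 means no net growth; -100 means all cells died. Active threshold: below 10.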 A number with no mark means an inactive call. Activity calls are given as the source filed them.

The subject of the experiment is SN12C renal. Briefly: NCI-60 one-dose screen, 48 h (100 = growth as untreated, 0 = no growth, -100 = all killed). As to conditions: 10 µM unless noted.
Turning to `CCCCCCOC(=O)c1cc(-c2ccc(F)cc2)nc2ccccc12`, the growth was 95%.
As for `CN1CCN(c2ccc(Nc3nc(NCCNS(=O)(=O)c4ccccc4)c4sccc4n3)cc2)CC1`, the growth is 95%.
In the case of `CN1CCN(Cc2ccc(NC(=O)c3cncc(C#Cc4cnc5ccc(O[C@@H]6CCOC6)nn45)c3)cc2C(F)(F)F)CC1`, the growth was -77.4% (active).
For `CC(C)(C)Nc1nc2c(OCCc3ccccc3)cccn2c1-c1ccc([N+](=O)[O-])cc1`, the growth is 75.5%.
On to `N#Cc1c(-c2cccs2)cc(-c2cnccn2)nc1SCC(=O)N/N=C/c1ccc(Cl)cc1`, for which the growth was 104%.
`CN(C)CCCOc1ccc(C(=C(c2ccccc2)C2CCCC2)c2ccc(OCCCN(C)C)cc2)cc1`: the growth is -82.2% (active).
Take `N#Cc1nc(-c2ccc(Cl)cc2)oc1N1CCC(S(=O)(=O)N2CCOCC2)CC1`: the growth was 94.1%.
For `CC(=O)C1=C(C)NC(NNc2ccccc2)=NC1c1ccc([N+](=O)[O-])cc1` (configuration not stated), the growth is 98.8%.
Turning to `COC(=O)c1ccc(NC2=C(Cl)C(=O)C(C)=C(C)C2=O)cc1`, the growth is 80.2%.
With `C=C(C=O)[C@@H]1CC[C@]2(C(=O)O)CC[C@]3(C)C(CC[C@@H]4[C@@](C)(CCC#N)[C@H](C(=C)C=O)CC[C@]43C)[C@@H]12` (some centres not stated), the growth is 66.4%.
For the compound `CCOC(=O)C1=C(C)NC(C)=C(C(=O)OC(C)C)C1c1cccc(C#N)c1` (configuration not stated), the growth was 97.8%.
For `CC1(C)CC[C@]23CC[C@]4(C)[C@H](CC[C@@H]5[C@@]6(C)CC[C@H](NCO)C(C)(C)[C@@H]6CC[C@]54C)[C@H]2[C@H]1OC3`, the growth was 43.3%.
